Most compounds without a hit are left out; they make up all but 3.2% or so of the library.
RE007 growth inh = less growth of the S. pombe RE007 Vpr strain | S. pombe RE007 Vpr strain, BacTiter-Glo ATP luminescence, 24 h | Potency, µM (highest dose often 92.2 µM), inactives show at the top dose activity change, negative = less growth, most hits filed as inhibitors | 0.21% of 360,000 active | AID 651644; active = well fitted falling curve with a large enough effect; inconclusive = small, poorly fitted or top-dose-only effect; inactive = no such curve, though single readings can be large or run the other way; note: nearly all actives have a fitted effect of over 50% in size
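Fission yeast RE007 carrying one integrated HIV-1 vpr copy, seeded at OD 0.01 in PMG+AL medium with 23 nL pinned compound. Grown 24 h at 30 degrees; viability read by BacTiter-Glo luminescence after 5 min.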
AMA1-RON2 inh = disrupts binding of P. falciparum AMA1 to RON2; AlphaScreen AMA1-biotinylated RON2 peptide binding; Potency, µM (titrated, usually from 58.2 µM), inactives show at the top dose activity change, negative = inhibition, usual class: inhibitors; 0.2% of 360,000 active; AID 720542;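 note: 0% = vehicle wells and -100% = peptide control; nearly all actives have a fitted effect of over 45% in size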
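AMA1 (3D7) with his tag at 25 nM final met compounds first, then biotinylated RON2 peptide at 25 nM; detection used donor plus acceptor beads, 10 µg/mL apiece, read by AlphaScreen after 30 min at room temperature.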
AmpC inh detg = blocks E. coli AmpC beta-lactamase in detergent assay | Potency, µM (top dose mostly 114 µM), without a hit: at the highest dose activity change, negative = inhibition, most hits filed as inhibitors | 0.041% of 370,000 active | AmpC hydrolysis of nitrocefin, absorbance 480 nm, 0.01% Triton | P00811 | AID 485294;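 note: 0% = no-compound wells and -100% = no-enzyme wells; nearly all actives have a fitted effect of over 25% in size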
Target sequence (P00811 whole entry, looked up): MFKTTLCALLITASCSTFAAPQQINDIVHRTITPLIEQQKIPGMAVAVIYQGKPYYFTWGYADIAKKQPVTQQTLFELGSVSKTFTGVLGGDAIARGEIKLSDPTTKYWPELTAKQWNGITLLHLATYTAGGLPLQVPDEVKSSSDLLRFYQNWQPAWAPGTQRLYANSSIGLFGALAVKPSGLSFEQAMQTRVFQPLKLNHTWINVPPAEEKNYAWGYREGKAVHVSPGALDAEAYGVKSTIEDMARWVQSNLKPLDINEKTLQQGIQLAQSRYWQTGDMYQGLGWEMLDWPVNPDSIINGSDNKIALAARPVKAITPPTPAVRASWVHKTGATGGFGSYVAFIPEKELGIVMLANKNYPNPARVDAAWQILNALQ
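AmpC (5.3 nM in the dispensed reagent) in 20 mM phosphate pH 7.0 with 0.01% (detergent screen) or 0.0001% Triton X-100 was preincubated with compounds for 15 min at room temperature. Nitrocefin was then added from an 800 uM solution, and hydrolysis was followed at 480 nm.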
Sm TGR inh = inhibitors of Schistosoma mansoni thioredoxin glutathione reductase | Q962Y6 | purified TGR, DTNB reduction, TNB absorbance 405 nm | Potency, µM (titrated, usually from 114 µM), for the others: at the highest dose activity change, negative = inhibition, usual class: inhibitors | 3% of 360,000 active | AID 485364; note: nearly all actives have a fitted effect of over 60% in size
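TGR 20 nM + NADPH 100 uM (dispensed conc.), cpd preinc 15 min RT; start with NADPH (500 uM addition) then DTNB (15 mM addition). Kinetic TNB absorbance, 405 nm filter. Four-parameter Hill fit across titration.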
AmpC inh no detg = inhibitors of E. coli AmpC beta-lactamase without detergent. P00811. AmpC nitrocefin hydrolysis, absorbance 480 nm, 0.0001% Triton. 0.52% of 330,000 active. Potency, µM (highest dose often 57.1 µM), inactives show at the highest dose activity change, negative = inhibition, hits mostly inhibitors;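 note: plate controls were no compound for no effect and no enzyme for full effect; nearly all actives have a fitted effect of over 20% in size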
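20 mM phosphate pH 7.0 + 0.01% (detergent screen) or 0.0001% Triton X-100; 5.3 nM AmpC reagent; cpd preinc 15 min RT; nitrocefin (800 uM stock) to start; A480 q20 s × 4 min; Activity was normalised to no-enzyme and no-compound control wells.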
An asterisk follows results filed as active; ? = inconclusive; . = no result shown. Unless noted, calls come from the whole dose curve; as a rule, active = well fitted curve in the direction sought with a large enough effect; inconclusive = small, poorly fitted or top-dose-only effect, or another doubt; inactive = no such curve, though single readings can be large; an effect the other way counts as inactive or inconclusive. Unless noted, % is set by controls: 0 for no effect and ±100 for the full control effect; potency is the fitted concentration of half-maximal effect.

SMILES | RE007 growth inh | AMA1-RON2 inh | AmpC inh detg | Sm TGR inh | AmpC inh no detg
Cc1oc2ccc(O)c(CN3CCN(C)CC3)c2c1C(=O)Nc1cccc(C(F)(F)F)c1 | . | . | 5.2% | 2.1% | .
CCc1ccccc1N1C(=O)NC(=O)/C(=C\c2cc(C)n(C)c2C)C1=O | 0.0% | -11.6% | -1.5% | -17.2% | -32.6%
CCCSc1ncc(Cl)c(C(=O)Nc2ccc(OC)cc2OC)n1 | . | . | -5.9% | 2.3% | .
CCCc1nc(SC2CCCC2)c2c(=O)n(C)c(=O)n(C)c2n1 | 9.3% | 2.3% | ? | 3.8% | 35.5µM*
O=C(CSc1ccc2nnc(-c3ccccn3)n2n1)NCc1ccc2c(c1)OCO2 | -8.8% | 249.0% | ? | -6.2% | 0.0%
COc1cccc(C(c2c(O)cc(C)n(Cc3ccco3)c2=O)N2CCC(C)CC2)c1 (stereo not given) | . | . | 3.2% | 11.2µM* | .
Cc1ccc(C)c(N2CCN(C(=O)c3ccc4nc(N5CCOCC5)sc4c3)CC2)c1 | 20.9% | -4.8% | -0.7% | -25.5% | 147.5%
Cc1cc(CNC(=S)Nc2cccc(Cl)c2Cl)nn1C | 18.3% | 17.8% | -5.2% | 12.6µM* | -13.2%
COC(=O)c1c(S(C)(=O)=O)nc(-c2ccccc2)[nH]c1=O | 13.5% | 3.3% | -7.4% | 25.1µM* | -13.0%
COCCNC(=O)CCC1CCN(Cc2cccc(-c3ccc(C)o3)c2)CC1 | 17.1% | -0.5% | -9.1% | 39.8µM* | 151.8%
Cc1ccc2cc(CN(C)C(=O)c3cccc(Cl)c3)c(=O)[nH]c2c1 | . | . | -9.3% | -1.9% | .
COC(=O)c1ccccc1NC1c2ccccc2C(=O)N1c1cccnc1 (stereo not given) | -0.9% | 46.9% | ? | -0.9% | 7.08µM*
CCOC(=O)C1=C(O)/C(=C\c2ccc(CNC(=O)C(=O)Nc3ccccc3)o2)N=C1C | 3.1% | -18.3% | 10.9% | 8.91µM* | 10.0%
BrCC1C[n+]2c(SCc3ccccc3)nc3sc4c(c3c2O1)CCCC4 (stereo not given) | 0.1% | -14.8% | 1.2% | 31.6µM* | 4.7%
CCC(=O)N1CCc2cc(S(=O)(=O)CCC(=O)Nc3ccc(Cl)c(C(F)(F)F)c3)ccc21 | . | . | -2.1% | -3.2% | .
O=C1/C(=C/c2cccnc2)CCC/C1=C\c1cccnc1 | ? | 0.1% | -12.9% | 39.8µM* | -6.2%
O=C(Nc1cccc(C(F)(F)F)c1)C1CCN(S(=O)(=O)c2cccc3nsnc23)CC1 | . | . | -2.4% | 19.4% | .
Cc1nn(-c2ccccn2)c2c1C(=O)C(Br)CC2 (stereo not given) | 4.9% | -9.6% | -2.9% | 2.51µM* | -11.4%
Cc1ccc(C)c(N2CCN(Cc3csc(C)c3)CC2)c1 | . | . | -9.2% | -0.4% | .
COc1ccccc1N1C(=O)C=C(Sc2nc(C)cc(C)n2)C1=O | 8.8% | 41.6% | -0.3% | 1µM* | 18.6%
COc1ccc(C2c3[nH]c4ccc(OC)cc4c3CCN2C(=O)Nc2ccccc2)cc1 (stereo not given) | . | . | 25.4% | 4.2% | .
Cc1ccc(NC(=O)C2C3C=CC(O3)C2C(=O)O)c(C)c1 (stereo not given) | -17.6% | -0.5% | -0.3% | 35.5µM* | -16.2%
O=C(C(=O)N1CCN(C(=O)c2ccco2)CC1)c1cc2ccccc2o1 | -4.3% | -2.7% | . | . | .
CCOC(=O)N1CCC(NC(=O)CS(=O)Cc2nc(-c3ccccc3C)oc2C)CC1 (stereo not given) | -9.3% | -13.2% | 3.4% | 12.6µM* | 75.8%
O=C(/C=C/NNC(=O)c1ccccc1)c1ccc(Br)cc1 | -4.0% | 17.6% | ? | 0.7% | -38.0%
CC(C)c1ccc(N2C(=O)NC(=O)/C(=C/C=C/c3ccco3)C2=O)cc1 | 13.5% | -15.1% | ? | ? | -56.4%
O=C(Nc1cc(F)ccc1F)c1cc2nc(-c3ccco3)cc(C(F)(F)Cl)n2n1 | . | . | 5.6% | 22.4µM* | .
CN(C)c1ccc(NC(=S)Nc2ccc3c(c2)c(=O)n(C)n3-c2ccc(C(C)(C)C)cc2)cc1 | -17.3% | ? | . | . | .
O=C(O)CN1C(=O)/C(=C/c2ccc(SCc3ccccc3)o2)SC1=S | 5.1% | -3.9% | -0.3% | 10µM* | -18.3%

Screens (PubChem BioAssay)
